Screening data as filed in PubChem BioAssay.
ALOX12 inh – Primary qHTS assay for inhibitors of human arachidonate 12S-lipoxygenase (ALOX12): Round 2; purified 12hLO, xylenol orange hydroperoxide absorbance; Potency, µM (series often up to 108 µM), usual class: inhibitors; hit rate 1.1% among 580,000; active = well fitted inhibition curve with a large enough effect; inconclusive = small, poorly fitted or top-dose-only effect, or another doubt; inactive = no such curve, though single readings can be large or run the other way
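Purified human 12hLO at 150 nM in 25 mM Hepes, 0.01% Triton X-100, pH 7.0, preincubated 15 min at room temperature with compound. Reaction started with 40 uM arachidonic acid, 30 min at room temperature. Hydroperoxide measured by Fe-xylenol orange, 573/405 nm absorbance ratio.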
KCNH2 3.1 block – qHTS for Inhibitors of KCHN2 3.1: Mutant qHTS. hit rate 0.95% among 340,000. U2OS KCNH2 3.1, thallium flux FluxOr; stronger effect = lower value. Potassium voltage-gated channel subfamily H member 2, brain isoform KCNH2 3.1 (human). activity change, % (tested at about 1.8 µM);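 active = maximum activity change below -70%; inconclusive = maximum activity change from -70% to -50%; inactive = maximum activity change above -50%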;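 note: thallium influx rate constant from kinetic fluorescence after stimulation buffer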
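Kinetic fluorescence (2 min after stimulation buffer) measures Tl+ influx through KCNH2 3.1 expressed by viral transduction in U2OS cells; the rate constant is normalized against DMSO controls serving as positive and negative references.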
ClpP mod – qHTS Assay for Activators of ClpP. hit rate 1.9% among 340,000. Potency, µM (titrated, usually from 57.5 µM). ATP-dependent Clp protease proteolytic subunit (Bacillus subtilis (strain 168)), P80244. purified B. subtilis ClpP, FRET peptide cleavage, 20 min; active = well fitted falling curve with a large enough effect; inconclusive = small, poorly fitted or top-dose-only effect; inactive = no such curve, though single readings can be large or run the other way; note: the source files actives as falling curves though it sought activators and does not explain the sign; nearly all actives have a fitted effect of over 65% in size
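ClpP 10 microg/mL final, pH 8 Tris/KCl buffer with BSA, glycerol, Tween-20; compound pinned in; FRET-FV substrate; RT 20 min; Ex320/Em430; ΔFRET vs ADEP 5.8 microM, DMSO, no enzyme.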
Chronic BCR inh – qHTS Assay to Find Inhibitors of Chronic Active B-Cell Receptor Signaling; ABC-DLBCL IkBa-CBG/CBR reporter, luminescence ratio, 4 h; Potency, µM (highest dose often 46.1 µM), hits mostly inhibitors; hit rate 0.05% among 340,000; AID 493014, 2011; active = well fitted inhibition curve with a large enough effect in the signal ratio, with a control signal flat, not every such curve was filed as active; inconclusive = small, poorly fitted or top-dose-only effect, or effect the other way, or a change in a side signal; the % refers to the signal ratio
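Compounds up to 46 uM were incubated four hours with TMD8 cells whose green CBG68 luciferase is fused to IkappaBalpha; red CBR luminescence normalised the signal, and concentration-effect curves were fitted to fusion, red and ratio data.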
KCNH2 WT inh – qHTS for Inhibitors of KCHN2 3.1: Wildtype qHTS | U2OS, BacMam KCNH2, thallium flux FluxOr; stronger effect = lower value | activity change, % at 1.84 µM | hit rate 0.37% among 340,000 | Voltage-gated inwardly rectifying potassium channel KCNH2 (Homo sapiens), Q12809 | AID 720551, 2013;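 active = maximum activity change below -70%; inconclusive = maximum activity change between -70% and -50%; inactive = maximum activity change above -50%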
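U2OS cells were transduced with wild-type KCNH2 virus (2.03 x 10^8 / mL) for 4 h at room temperature, then cultured overnight at 37 C. Thallium flux was read with FluxOr dye. Rate constants were normalized to DMSO controls.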
LDHA block – qHTS assay for inhibitors of human lactate dehydrogenase. L-lactate dehydrogenase A chain (Homo sapiens), P00338. purified LDHA, NADH/diaphorase-resazurin fluorescence; stronger effect = lower value. activity change, % (values are at about 110 or 230 µM). hit rate 0.15% among 480,000; in the data active = activity change below about -30%; inconclusive = mostly about -25% to -30%
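Enzyme activity of human lactate dehydrogenase 5 (2 nM; 0.06 mM NADH, 0.2 mM pyruvate, 5 min, RT) is measured via a resazurin/diaphorase fluorescence readout of residual NADH.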
Hits are given with their value; n = inactive; u = inconclusive; x = no result shown. Sampled rows, rich in hits. Any-hit rate of the full collection: about 3%.

SMILES	ALOX12 inh	KCNH2 3.1 block	ClpP mod	Chronic BCR inh	KCNH2 WT inh	LDHA block
C=CCNC(=S)N/N=C(\C)c1cccc(OC)c1	u	n	u	u	n	n
CC(NC(=O)CSc1ccc2ccccc2n1)C1CC1 (stereo not given)	u	x	x	x	x	n
O=C(Nc1ccc([N+](=O)[O-])cn1)c1cc(-c2cccc(Cl)c2)nc2ccccc12	n	u	n	n	u	n
O=C(NCC(c1ccco1)N1CCOCC1)c1cc(=O)c2cc(Br)ccc2o1 (stereo not given)	n	x	x	x	x	-30.9
COc1ccc(C(=S)N2CCOCC2)cc1OC(=O)c1cc(OC)c(OC)c(OC)c1	u	-79	x	n	n	n
CCN(C(=O)COC(=O)c1oc2ccc(OC)cc2c1C)C1CCS(=O)(=O)C1 (stereo not given)	n	n	8.91µM	u	n	n
O=C(O)c1cccc(COc2ccc3c(c2)CCC3)c1	n	-112	x	u	n	n
Cn1c(SCC(=O)Nc2ccc(Br)cn2)nnc1-c1cccs1	n	x	x	x	x	n
Cc1cc(/C=C/C(=O)c2ccc3ccccc3c2)c(C)s1	n	x	x	x	x	n
COc1ccc(C(=O)C[n+]2cc(Br)cc3ccccc32)cc1	x	x	n	x	x	n
CCCNC(=O)c1cnc2sc(N3CCCCC3)nn2c1=O	n	x	n	x	x	n
O=C(NCCc1ccc(Cl)cc1)C12CC3CC(CC(C3)C1)C2	u	x	x	x	x	n
CC(C)CN(C(=O)CCC(=O)OCC(=O)c1ccc(F)c(F)c1)c1c(N)n(CC(C)C)c(=O)[nH]c1=O	n	n	n	n	n	n
Cc1ccc(C)c(S(=O)(=O)c2c(N)n(/N=C/c3ccco3)c3nc4ccccc4nc23)c1	n	n	7.9µM	n	n	n
COc1ccccc1/C=C/C(=O)NC(=S)NC(C)C	25µM	n	n	u	n	n
COc1ccc(NS(=O)(=O)c2ccc(S(=O)(=O)N3CCOCC3)cc2)cc1	n	n	16µM	n	n	n
COc1cc2cc(CN(CCCO)S(=O)(=O)c3ccccc3Cl)c(=O)[nH]c2cc1OC	n	n	u	n	n	n
CC(=O)N1CCN(C(=O)c2ccc(NS(=O)(=O)c3ccc(Cl)c(Cl)c3)cc2)CC1	u	n	14.1µM	x	n	n
S=C(NCCc1ccc(Cl)cc1)Nc1ccc(Nc2ccccc2)cc1	28µM	x	x	x	x	n
COc1ccccc1-n1c(-c2ccccc2)cn2c3c(=O)[nH]c(=O)n(C)c3nc12	n	x	x	x	x	n
CC(NC(=O)c1ccc(-c2ccco2)cc1)c1ccccc1 (stereo not given)	13µM	x	x	x	x	n
Cc1ccccc1C(=O)Nc1ccnn1C1CCN(CCCc2ccccc2)CC1	x	-106	n	n	-139	n
C=CCC[C@H](Cc1ccc(F)cc1)C(=O)OC[C@@H](NC(=O)[C@@H](CC=C)CC(=O)N[C@@H](CO)Cc1ccccc1)C(C)(C)C	n	n	n	u	-100.0	n
C=CCC[C@@H](Cc1ccc(F)cc1)C(=O)OC[C@@H](NC(=O)[C@@H](CC=C)CC(=O)N[C@@H](CO)Cc1ccccc1)C(C)(C)C	n	x	n	u	x	n
Cc1ccc2nc(/C(C#N)=C\c3ccc(O)cc3)[nH]c2c1	u	x	x	x	x	n
C[C@@H]1CN=C2N(CCNC(=O)CCC3CCCCC3)[C@H](Cc3ccc(O)cc3)CN21	u	n	n	n	n	n
CCOc1ccc(C(=O)Nc2cc(C)ccn2)c(OCC)c1	n	x	x	x	x	n
COc1cc(OC)cc(-c2ncc3ccccn23)c1	n	n	25µM	n	n	n
c1ccc2c(c1)ccc1ccccc12	n	n	n	n	n	n
COc1cc([N+](=O)[O-])cc(/C=C2/SC(=S)N(Cc3ccccc3)C2=O)c1O	16µM	n	n	n	n	n
